Data reported in PubChem BioAssay (NCI).
This is part of a sample that, as a whole, favours compounds with a hit. Of some 83,000 tested, about 20% had one in any assay.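 Assay: single dose, 48 h. Readout: percent growth (0 = no net growth; negative = cell death). Active: <10.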 Calls of active or inactive are those of the source.

Legend:
Assay in all cases: NCI-60 one-dose screen, 48 h (100 = growth as untreated, 0 = no growth, -100 = all killed)
Settings in all cases: 10 µM unless noted
[1] = test system: NCI-H23 lung
[2] = test system: NCI-H226 lung
[3] = test system: NCI-H322M lung
[4] = test system: HOP-62 NSCLC
[5] = test system: NCI-H460 lung
[6] = test system: HOP-92 NSCLC
[7] = test system: NCI-H522 lung
[8] = test system: A549/ATCC NSCLC
[9] = test system: 786-0 renal
[10] = test system: COLO 205 colon
[11] = test system: DU-145 prostate
[12] = test system: K-562 leukemia
[13] = test system: MALME-3M melanoma
[14] = test system: RXF 393 renal
[15] = test system: SF-268 CNS
[16] = test system: SF-295 CNS
[17] = test system: SF-539 CNS
[18] = test system: UACC-257 melanoma
[19] = test system: M14 melanoma
[20] = test system: MDA-MB-231 breast

Measured: growth

O=C/C=C/c1ccc([N+](=O)[O-])cc1
inactive: [1] 96.7% | [2] 101% | [3] 104% | [4] 104% | [5] 106% | [6] 117% | [7] 97.3% | [8] 93.4% | [9] 102% | [10] 115% | [11] 102% | [12] 95.8% | [13] 99.6% | [14] 116% | [15] 98.2% | [16] 105% | [17] 99.3% | [18] 97.7% | [19] 93.3%

CCSc1nc2ccccc2o1
inactive: [1] 107% | [2] 106% | [3] 120% | [4] 99.4% | [5] 103% | [6] 81.8% | [7] 94.3% | [8] 96.1% | [9] 106% | [11] 111% | [12] 100% | [13] 118% | [20] 112% | [14] 110% | [15] 96.1% | [16] 113% | [17] 96.3% | [18] 106% | [19] 109%

CN(Cc1ccccc1)c1ccc(SC#N)cc1
inactive: [1] 89.8% | [2] 111% | [3] 94.7% | [4] 108% | [5] 86.6% | [6] 59.7% | [7] 45.5% | [8] 92% | [9] 79.4% | [10] 66.4% | [11] 103% | [12] 31.8% | [13] 82.4% | [14] 68.3% | [15] 85% | [16] 95.4% | [17] 87.7% | [18] 102% | [19] 84%

OC(Cc1cc(CC(O)(C(F)(F)F)C(F)(F)F)nc(CC(O)(C(F)(F)F)C(F)(F)F)c1)(C(F)(F)F)C(F)(F)F
inactive: [2] 11.6% | [3] 13.3% | [11] 24.9% | [15] 12.9% | [19] 13.7%
active: [1] -5.07% | [4] -37.3% | [5] 0.458% | [6] -27.9% | [7] -18.6% | [8] 3.09% | [9] 1.13% | [10] -92.6% | [12] 9.94% | [20] -45.6% | [14] -17.2% | [16] -8.82% | [17] -1.21% | [18] -28.3%

CCOc1cc(F)c([N+](=O)[O-])cc1[N+](=O)[O-]
active: [7] -55.7% | [10] -48.4% | [12] 0.671% | [13] -19.2%
inactive: [1] 38.9% | [2] 95.3% | [3] 103% | [4] 93.8% | [5] 106% | [6] 72.1% | [8] 90.9% | [9] 59.9% | [20] 37.9% | [14] 12.4% | [15] 77.6% | [16] 96.9% | [18] 56.5% | [19] 30.5%

COc1cc(/C=C2\SC(=S)N(/C=C/c3nc4ccccc4[nH]c3=O)C2=O)cc(OC)c1OC
inactive: [1] 69.7% | [2] 76.6% | [3] 89.1% | [4] 65.8% | [5] 92.1% | [6] 53.3% | [7] 60.3% | [8] 67.5% | [9] 76.6% | [10] 101% | [11] 97.7% | [12] 88.1% | [20] 80.1% | [14] 77.7% | [15] 77.5% | [16] 88.4% | [17] 95.2% | [18] 79.2%

CCCCC(CCc1ccc([N+](=O)[O-])cc1)(C(C)=O)C(=O)OCC (centres undefined)
inactive: [1] 95.7% | [2] 89.7% | [3] 108% | [4] 102% | [5] 105% | [6] 91.5% | [7] 104% | [8] 100% | [9] 98.2% | [10] 111% | [11] 102% | [12] 99.7% | [20] 98.2% | [14] 85.8% | [15] 95.9% | [16] 99.2% | [17] 94.7% | [18] 99.1% | [19] 96.7%

Nc1nc2ncc(CNc3ccc(C(=O)NC(CCC(=O)NC(CCC(=O)NC(CCC(=O)NC(CCC(=O)NC(CCC(=O)O)C(=O)O)C(=O)O)C(=O)O)C(=O)O)C(=O)O)cc3)nc2c(=O)[nH]1 (centres undefined)
inactive: [1] 101% | [2] 113% | [3] 97.5% | [4] 100% | [5] 120% | [6] 95.3% | [7] 96.9% | [8] 104% | [9] 105% | [10] 113% | [11] 108% | [12] 97.4% | [13] 90.3% | [14] 112% | [15] 105% | [16] 106% | [17] 99.8% | [18] 105% | [19] 107%

Oc1ccc2c(c1)CCc1ccccc1-2
inactive: [1] 108% | [2] 93.5% | [3] 110% | [4] 83.3% | [5] 106% | [6] 97.4% | [7] 100% | [8] 98.1% | [9] 88.1% | [10] 106% | [11] 109% | [12] 121% | [20] 111% | [14] 92.6% | [15] 92.1% | [16] 96.3% | [17] 89.9% | [18] 99.2% | [19] 102%

O=C(NNc1ccccc1)OCc1ccccc1
inactive: [1] 103% | [2] 97.7% | [3] 67.6% | [4] 100% | [5] 79.5% | [6] 82% | [7] 82.1% | [8] 70.7% | [9] 78.2% | [11] 69.1% | [13] 121% | [20] 74.4% | [14] 119% | [15] 63% | [16] 58% | [17] 97.1% | [18] 92.4% | [19] 17.6%
active: [12] 3.91%

O=C1C=CC(=O)N1c1cc(Cl)c(Cl)cc1Cl
inactive: [1] 100% | [2] 100% | [3] 90.6% | [4] 100% | [5] 107% | [6] 107% | [7] 84.4% | [8] 103% | [9] 96% | [11] 109% | [12] 93.9% | [13] 96.6% | [20] 120% | [14] 106% | [15] 102% | [16] 97.5% | [17] 109% | [18] 101% | [19] 103%

NNc1ccc(Cl)cc1Cl
inactive: [1] 82.7% | [2] 86.3% | [3] 77.3% | [4] 64.9% | [5] 97.5% | [6] 55.2% | [7] 53.6% | [8] 82.9% | [9] 86.5% | [10] 91.5% | [11] 108% | [12] 13.4% | [13] 104% | [14] 102% | [15] 71.7% | [16] 76.6% | [17] 94.5% | [19] 67.6%

COc1cc(NC(=O)C2=C(C)NC(C)=C(C(=O)Nc3cc(OC)c(Cl)cc3OC)C2c2cccc([N+](=O)[O-])c2)c(OC)cc1Cl
inactive: [1] 34.6% | [2] 45.7% | [3] 46.3% | [4] 43.2% | [5] 36.8% | [6] 13.2% | [7] 46.8% | [8] 35.7% | [9] 39% | [10] 50.5% | [11] 58.4% | [12] 33.4% | [13] 37.5% | [14] 36.7% | [15] 39.3% | [16] 26.3% | [17] 31.8% | [18] 46.9% | [19] 20.1%

CCCCCCN(CCCCCC)CCCNc1nccc2ccccc12
inactive: [1] 12% | [2] 42.9% | [3] 28.7% | [4] 64.3% | [8] 14.3% | [11] 26.5% | [14] 29.5% | [15] 33.2% | [18] 41.7%
active: [5] 3.2% | [6] -14.6% | [7] 4.1% | [9] 5.89% | [12] 0.764% | [13] -58.6% | [20] 1.89% | [16] -50.8% | [17] -23.2% | [19] -41.3%

CCOC(=O)C1=C(C(=O)c2ccccc2)C(c2cccc([N+](=O)[O-])c2)C(C(=O)c2ccccc2)=C(C(=O)OCC)N1
inactive: [1] 86.3% | [2] 84.9% | [3] 94.1% | [4] 93% | [5] 98.8% | [6] 85.6% | [7] 83.5% | [8] 95.3% | [9] 93.9% | [10] 114% | [11] 97% | [12] 21.5% | [13] 93.1% | [14] 79.3% | [15] 93.9% | [16] 90.2% | [17] 95.7% | [18] 105% | [19] 89.9%

O/N=C1\c2ccccc2-c2ccc(F)cc21
inactive: [1] 99.4% | [2] 82.5% | [3] 92.5% | [4] 95.9% | [5] 98.9% | [6] 94.7% | [7] 100% | [8] 100% | [9] 104% | [10] 73.7% | [12] 99.1% | [13] 114% | [20] 88.2% | [14] 111% | [16] 117% | [17] 97% | [18] 110% | [19] 107%

CCCCCCCCCCCC(=O)OC(C)C(=O)NCCCC (centres undefined)
inactive: [1] 97.3% | [2] 86% | [3] 91.7% | [4] 94% | [5] 105% | [6] 98.1% | [7] 104% | [8] 98.8% | [9] 101% | [11] 105% | [12] 94.1% | [13] 96.4% | [20] 113% | [14] 107% | [15] 101% | [16] 102% | [17] 108% | [18] 96.4% | [19] 105%
